{"source": "PubChem BioAssay AID493035", "about": "(The Scripps Research Institute Molecular Screening Center, 2011)", "note": "Among all 2,000 compounds or so, about 45 (2%) were called active.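 Rule for the calls: active = inhibition above the mean of all tested compounds plus 3 SD (cut at about 49% in these data); inactive = the rest.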 The full list was thinned out, with actives kept by preference.", "data": [{"biological_target": "Perilipin-5 (Homo sapiens) + 1-acylglycerol-3-phosphate O-acyltransferase ABHD5 (Homo sapiens) (UniProt Q00G26+Q8WTS1)", "sequence (Q00G26 whole entry, looked up)": "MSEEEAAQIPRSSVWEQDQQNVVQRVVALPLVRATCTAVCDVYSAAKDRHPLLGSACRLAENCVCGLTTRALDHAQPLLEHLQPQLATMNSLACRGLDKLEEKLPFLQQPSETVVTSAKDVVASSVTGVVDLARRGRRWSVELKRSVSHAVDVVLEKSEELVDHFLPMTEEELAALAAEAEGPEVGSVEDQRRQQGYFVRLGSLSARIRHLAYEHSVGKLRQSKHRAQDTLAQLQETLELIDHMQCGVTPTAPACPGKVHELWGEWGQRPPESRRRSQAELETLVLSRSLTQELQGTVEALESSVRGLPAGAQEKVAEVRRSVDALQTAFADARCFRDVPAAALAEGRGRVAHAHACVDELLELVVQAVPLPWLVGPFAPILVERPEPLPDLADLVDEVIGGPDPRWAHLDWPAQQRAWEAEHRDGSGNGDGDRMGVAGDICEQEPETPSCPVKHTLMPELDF", "sequence (Q8WTS1 whole entry, looked up)": "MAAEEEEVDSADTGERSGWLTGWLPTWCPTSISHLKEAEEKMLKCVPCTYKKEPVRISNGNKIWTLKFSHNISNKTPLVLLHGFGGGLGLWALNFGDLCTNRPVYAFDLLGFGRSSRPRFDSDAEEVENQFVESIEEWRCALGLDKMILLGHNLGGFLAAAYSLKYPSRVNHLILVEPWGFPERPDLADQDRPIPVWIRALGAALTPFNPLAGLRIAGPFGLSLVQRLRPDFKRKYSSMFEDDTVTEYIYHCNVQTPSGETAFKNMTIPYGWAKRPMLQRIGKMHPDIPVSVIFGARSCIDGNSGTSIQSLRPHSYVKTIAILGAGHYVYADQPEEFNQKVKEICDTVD", "assay": "ABHD5-PLIN5 interaction inhibitors, pilot screen, cell lysate, split luciferase complementation, luminescence, NIH validation set (AID 493035);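 for inhibition: 0% = DMSO only wells while the 100% control is not stated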", "conditions": "split G. princeps luciferase complementation, lysates, 4 h; at 7.9 µM, active compounds read high", "values": [{"compound": "N/C(=N\\OC(=O)/C=C/c1ccccc1)c1ccc(Br)cc1", "inhibition": "-11.8% (inactive)"}, {"compound": "CCCCc1oc2ccccc2c1C(=O)c1cc(I)c(OCCN(CC)CC)c(I)c1", "inhibition": "-3.91% (inactive)"}, {"compound": "Nc1cccc(C(=O)O)c1", "inhibition": "-4.68% (inactive)"}, {"compound": "CCSC(SCC)[C@H](O)[C@@H](O)[C@H](O)[C@H](O)CO", "inhibition": "-2.61% (inactive)"}, {"compound": "COc1ccc(C2=NOC(COc3ccc4c(C)cc(=O)oc4c3)C2)c(OC)c1", "note": "(stereo unspecified)", "inhibition": "27.1% (inactive)"}, {"compound": "O=C(O)CCSCCC(=O)O", "inhibition": "2.26% (inactive)"}, {"compound": "CC12CCC(C(=O)N3CCc4ccccc43)(CC1=O)C2(C)C", "note": "(stereo unspecified)", "inhibition": "-4.02% (inactive)"}, {"compound": "COc1cc(/C=C/C(=O)CC(=O)/C=C/c2ccc(O)c(OC)c2)ccc1O", "inhibition": "47.6% (inactive)"}, {"compound": "COc1ccc(/C=C\\C(=O)c2c(O)ccc3c(C)cc(=O)oc23)cc1OC", "inhibition": "59.1% (active)"}, {"compound": "O=C(O)C1Cc2ccccc2CN1S(=O)(=O)c1ccccc1", "note": "(stereo unspecified)", "inhibition": "3.15% (inactive)"}, {"compound": "COc1cc(C(=O)Nc2cccc(-c3nnc(-c4ccco4)o3)c2)ccc1OC(C)=O", "inhibition": "-3.44% (inactive)"}, {"compound": "COc1ccc(C2=C(CN(C)C)C(c3ccccc3)c3ccccc3O2)cc1", "note": "(stereo unspecified)", "inhibition": "1.13% (inactive)"}, {"compound": "O=C(/C=C/c1ccccc1)NC(=O)c1ccccc1O", "inhibition": "12.7% (inactive)"}, {"compound": "CCOC(=O)C1=C(C)NC(C)=C(C(=O)OC)C1c1cccc([N+](=O)[O-])c1", "note": "(stereo unspecified)", "inhibition": "3.99% (inactive)"}, {"compound": "Cn1c(=O)c(C(=O)NCCO)c(O)c2ccccc21", "inhibition": "-4.23% (inactive)"}, {"compound": "c1coc(-c2nnc3n2C2(CCCC2)Cc2ccccc2-3)c1", "inhibition": "-2.54% (inactive)"}, {"compound": "Cn1c(=O)[nH]c(=O)c2c1nc(NCc1ccco1)n2CCCc1ccccc1", "inhibition": "-10% (inactive)"}, {"compound": "COc1ccccc1/C=C/C(=O)OCCN1CCOCC1", "inhibition": "-8.59% (inactive)"}, {"compound": "COC(=O)C1=C(C)NC(C)=C(C(=O)OC)C1c1ccccc1[N+](=O)[O-]", "inhibition": "active"}, {"compound": "CC(C)N1C(=O)/C(=C\\c2nc3ccccc3c(=O)[nH]2)c2ccccc21", "inhibition": "64.9% (active)"}, {"compound": "C/C(=N\\NC(=O)C1(C)CC1(Br)Br)c1ccc([N+](=O)[O-])cc1", "note": "(stereo unspecified)", "inhibition": "-8.2% (inactive)"}, {"compound": "COc1ccc(N2CCN(C(=S)NCc3ccccc3)CC2)cc1", "inhibition": "10.2% (inactive)"}, {"compound": "C/C(=N\\NC(=O)c1ccccc1[N+](=O)[O-])c1ccc(Br)s1", "inhibition": "-7.54% (inactive)"}, {"compound": "COc1ccc(C(=O)/C=C/c2cc(C(=O)O)cc3c2OCOC3)c(O)c1", "inhibition": "70.3% (active)"}, {"compound": "COc1ccc2oc(=O)c(C(=O)Nc3ccccc3-c3ccccc3)cc2c1", "inhibition": "-5.51% (inactive)"}, {"compound": "COc1ccccc1-c1ccc(/C=C2/C=C(CC(C)C)OC2=O)o1", "inhibition": "7.79% (inactive)"}]}]}
